This is an account of results in ChEMBL document CHEMBL2218924, “A broad activity screen in support of a chemogenomic map for kinase signalling research and drug discovery” (Biochem J, 2013).

Usually residual activity stands for the signal under treatment as a percentage of the control signal.

The target in assay [1] is T1, Casein kinase II (Homo sapiens) (UniProt P67870+P68400+P19784). Particulars: at 1 µM.
In assay [2] the target is T1, Casein kinase II (Homo sapiens). Particulars: at 10 µM.
The target of assay [3] is Dual specificity protein kinase CLK2 (Homo sapiens) (UniProt P49760). Conditions: at 10 µM.
Assay [4] concerns the target Dual specificity protein kinase CLK3 (Homo sapiens) (UniProt P49761). Conditions: at 1 µM.
Assay [5] shares this target. Particulars: at 10 µM.
Assay [6] has as its target Calcium/calmodulin-dependent protein kinase type 1 (Homo sapiens) (UniProt Q14012). Particulars: at 10 µM.
The target of assay [7] is Calcium/calmodulin-dependent protein kinase type II subunit beta (Homo sapiens) (UniProt Q13554). Conditions: at 1 µM.
Assay [8] shares this target. Particulars: at 10 µM.
Assay [9] deals with Calcium/calmodulin-dependent protein kinase type II subunit gamma (Homo sapiens) (UniProt Q13555). Conditions: at 1 µM.
For assay [10] the target is unchanged. Conditions: at 10 µM.
Assay [11] concerns the target Calcium/calmodulin-dependent protein kinase type II subunit delta (Homo sapiens) (UniProt Q13557). Conditions: at 1 µM.
Assay [12] shares this target. Particulars: at 10 µM.
The target of assay [13] is T2, Calcium/calmodulin-dependent protein kinase type IV (Homo sapiens) (UniProt Q16566).
T2 sequence (whole entry): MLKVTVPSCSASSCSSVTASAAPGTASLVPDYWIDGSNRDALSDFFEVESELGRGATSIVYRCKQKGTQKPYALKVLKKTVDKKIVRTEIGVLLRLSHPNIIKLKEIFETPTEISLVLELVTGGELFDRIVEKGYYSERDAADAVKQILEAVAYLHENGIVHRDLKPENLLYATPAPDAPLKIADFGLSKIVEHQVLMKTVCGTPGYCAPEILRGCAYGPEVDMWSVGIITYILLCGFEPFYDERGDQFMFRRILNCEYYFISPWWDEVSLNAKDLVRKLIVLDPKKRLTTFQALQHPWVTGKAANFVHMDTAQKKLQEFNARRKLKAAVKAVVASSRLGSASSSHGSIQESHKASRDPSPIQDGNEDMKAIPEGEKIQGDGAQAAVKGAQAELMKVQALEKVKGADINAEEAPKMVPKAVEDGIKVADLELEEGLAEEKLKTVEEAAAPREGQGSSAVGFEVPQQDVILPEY
Conditions: at 1 µM.

Assay [14] has as its target T2, Calcium/calmodulin-dependent protein kinase type IV (Homo sapiens). Particulars: at 10 µM.
In assay [15] the target is Casein kinase II subunit alpha' (Homo sapiens) (UniProt P19784). Particulars: at 1 µM.
For assay [16] the target is unchanged. Particulars: at 10 µM.
Assay [17] deals with Dual specificity protein kinase CLK2 (Homo sapiens) (UniProt P49760). Conditions: at 1 µM.
Assay [18] concerns the target Tyrosine-protein kinase CSK (Homo sapiens) (UniProt P41240). Particulars: at 1 µM.
The target is the same in assay [19]. Particulars: at 10 µM.
For assay [20], the target named is Calcium/calmodulin-dependent protein kinase type 1 (Homo sapiens) (UniProt Q14012). Conditions: at 1 µM.
Calcium/calmodulin-dependent protein kinase type 1 (Homo sapiens), sequence (Q14012 whole entry, looked up): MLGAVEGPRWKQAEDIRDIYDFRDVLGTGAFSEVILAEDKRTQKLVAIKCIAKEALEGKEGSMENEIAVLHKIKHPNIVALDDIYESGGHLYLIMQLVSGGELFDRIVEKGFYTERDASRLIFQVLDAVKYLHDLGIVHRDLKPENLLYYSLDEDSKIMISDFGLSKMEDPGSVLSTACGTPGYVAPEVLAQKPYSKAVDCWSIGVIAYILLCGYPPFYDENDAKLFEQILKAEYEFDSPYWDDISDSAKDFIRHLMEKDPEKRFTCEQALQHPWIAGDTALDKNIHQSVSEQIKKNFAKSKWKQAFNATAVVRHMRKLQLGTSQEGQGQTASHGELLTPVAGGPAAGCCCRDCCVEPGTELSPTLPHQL

Calcium/calmodulin-dependent protein kinase type II subunit gamma (Homo sapiens), sequence (Q13555 whole entry): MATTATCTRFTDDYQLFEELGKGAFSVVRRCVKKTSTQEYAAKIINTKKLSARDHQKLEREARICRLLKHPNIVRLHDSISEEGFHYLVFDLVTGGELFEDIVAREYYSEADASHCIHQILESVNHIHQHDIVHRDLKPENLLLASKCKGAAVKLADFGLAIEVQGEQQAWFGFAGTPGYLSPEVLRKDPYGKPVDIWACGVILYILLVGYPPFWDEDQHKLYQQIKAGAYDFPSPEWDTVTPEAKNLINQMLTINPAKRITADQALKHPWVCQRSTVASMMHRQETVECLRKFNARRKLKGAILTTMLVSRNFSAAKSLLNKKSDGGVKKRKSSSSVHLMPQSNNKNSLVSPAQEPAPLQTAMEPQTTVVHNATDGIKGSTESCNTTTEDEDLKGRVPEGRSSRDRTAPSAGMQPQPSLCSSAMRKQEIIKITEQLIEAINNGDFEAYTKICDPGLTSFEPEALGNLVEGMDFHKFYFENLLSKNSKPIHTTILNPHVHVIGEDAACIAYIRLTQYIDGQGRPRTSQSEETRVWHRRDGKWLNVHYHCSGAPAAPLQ
Dual specificity protein kinase CLK2 (Homo sapiens), sequence (P49760 whole entry, looked up): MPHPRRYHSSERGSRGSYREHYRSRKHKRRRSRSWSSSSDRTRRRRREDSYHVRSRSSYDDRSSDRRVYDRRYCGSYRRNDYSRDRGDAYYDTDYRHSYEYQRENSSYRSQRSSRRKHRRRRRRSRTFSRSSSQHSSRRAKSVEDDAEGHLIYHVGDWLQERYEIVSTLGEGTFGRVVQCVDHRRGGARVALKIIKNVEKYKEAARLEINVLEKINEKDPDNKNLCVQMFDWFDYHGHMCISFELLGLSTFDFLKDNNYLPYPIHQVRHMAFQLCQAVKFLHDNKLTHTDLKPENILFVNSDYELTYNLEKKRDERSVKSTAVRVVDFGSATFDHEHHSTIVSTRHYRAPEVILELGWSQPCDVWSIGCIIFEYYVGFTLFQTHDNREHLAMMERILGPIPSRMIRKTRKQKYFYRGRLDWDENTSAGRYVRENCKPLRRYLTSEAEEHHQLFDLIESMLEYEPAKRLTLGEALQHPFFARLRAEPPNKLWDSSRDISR
Dual specificity protein kinase CLK3 (Homo sapiens), sequence (P49761 whole entry, looked up): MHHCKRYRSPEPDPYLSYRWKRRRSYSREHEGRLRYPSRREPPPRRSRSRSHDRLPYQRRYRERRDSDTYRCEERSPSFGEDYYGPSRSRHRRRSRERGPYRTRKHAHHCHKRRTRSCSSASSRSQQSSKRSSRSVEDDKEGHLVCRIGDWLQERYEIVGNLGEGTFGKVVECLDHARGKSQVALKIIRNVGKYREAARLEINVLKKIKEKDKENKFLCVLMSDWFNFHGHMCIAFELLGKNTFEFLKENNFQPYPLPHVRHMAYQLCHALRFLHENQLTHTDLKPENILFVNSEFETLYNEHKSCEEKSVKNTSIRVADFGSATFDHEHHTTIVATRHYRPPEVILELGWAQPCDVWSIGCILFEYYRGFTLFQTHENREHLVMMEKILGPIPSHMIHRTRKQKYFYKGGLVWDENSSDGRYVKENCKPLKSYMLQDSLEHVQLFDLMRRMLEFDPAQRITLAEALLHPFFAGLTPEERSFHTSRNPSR
Casein kinase II subunit alpha' (Homo sapiens), sequence (P19784 whole entry, looked up): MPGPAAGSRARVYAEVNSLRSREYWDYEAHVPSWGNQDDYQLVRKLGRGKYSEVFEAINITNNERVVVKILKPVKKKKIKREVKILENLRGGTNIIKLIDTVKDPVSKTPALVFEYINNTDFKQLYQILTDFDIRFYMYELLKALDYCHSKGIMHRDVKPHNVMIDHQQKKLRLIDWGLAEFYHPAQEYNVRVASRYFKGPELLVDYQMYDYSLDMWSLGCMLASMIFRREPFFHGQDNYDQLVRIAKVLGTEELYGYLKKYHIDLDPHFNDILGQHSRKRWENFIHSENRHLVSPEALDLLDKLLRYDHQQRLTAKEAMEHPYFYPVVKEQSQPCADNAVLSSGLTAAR
T1 sequence (P19784 whole entry, looked up): as above
T1 sequence (P67870 whole entry, looked up): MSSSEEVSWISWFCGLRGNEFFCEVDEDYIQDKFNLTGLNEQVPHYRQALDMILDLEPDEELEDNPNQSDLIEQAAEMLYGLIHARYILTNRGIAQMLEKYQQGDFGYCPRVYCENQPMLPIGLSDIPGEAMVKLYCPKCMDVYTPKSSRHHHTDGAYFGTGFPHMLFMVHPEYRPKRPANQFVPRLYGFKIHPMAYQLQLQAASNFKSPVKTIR
T1 sequence (P68400 whole entry, looked up): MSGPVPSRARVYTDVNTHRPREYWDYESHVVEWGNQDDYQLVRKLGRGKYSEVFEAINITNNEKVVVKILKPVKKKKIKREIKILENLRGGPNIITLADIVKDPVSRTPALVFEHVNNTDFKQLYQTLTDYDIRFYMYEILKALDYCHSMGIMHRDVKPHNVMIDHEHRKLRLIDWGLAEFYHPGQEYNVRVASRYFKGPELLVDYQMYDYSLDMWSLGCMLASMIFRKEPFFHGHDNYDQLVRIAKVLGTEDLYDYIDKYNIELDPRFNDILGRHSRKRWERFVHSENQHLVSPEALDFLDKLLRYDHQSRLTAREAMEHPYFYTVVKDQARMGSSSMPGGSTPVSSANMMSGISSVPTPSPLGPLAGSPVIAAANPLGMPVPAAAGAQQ
Tyrosine-protein kinase CSK (Homo sapiens), sequence (P41240 2-450 limits assumed): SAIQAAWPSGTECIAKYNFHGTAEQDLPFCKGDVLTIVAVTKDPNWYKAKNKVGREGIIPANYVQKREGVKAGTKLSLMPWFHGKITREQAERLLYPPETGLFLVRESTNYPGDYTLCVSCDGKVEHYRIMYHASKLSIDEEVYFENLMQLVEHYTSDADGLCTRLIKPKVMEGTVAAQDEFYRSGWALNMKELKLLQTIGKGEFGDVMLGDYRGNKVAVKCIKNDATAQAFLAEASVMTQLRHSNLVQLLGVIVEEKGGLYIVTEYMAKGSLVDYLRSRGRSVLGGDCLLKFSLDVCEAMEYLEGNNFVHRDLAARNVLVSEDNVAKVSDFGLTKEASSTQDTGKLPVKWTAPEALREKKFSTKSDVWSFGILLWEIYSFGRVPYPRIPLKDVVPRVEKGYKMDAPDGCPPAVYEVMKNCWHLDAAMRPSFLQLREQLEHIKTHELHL
Calcium/calmodulin-dependent protein kinase type II subunit beta (Homo sapiens), sequence (Q13554 whole entry): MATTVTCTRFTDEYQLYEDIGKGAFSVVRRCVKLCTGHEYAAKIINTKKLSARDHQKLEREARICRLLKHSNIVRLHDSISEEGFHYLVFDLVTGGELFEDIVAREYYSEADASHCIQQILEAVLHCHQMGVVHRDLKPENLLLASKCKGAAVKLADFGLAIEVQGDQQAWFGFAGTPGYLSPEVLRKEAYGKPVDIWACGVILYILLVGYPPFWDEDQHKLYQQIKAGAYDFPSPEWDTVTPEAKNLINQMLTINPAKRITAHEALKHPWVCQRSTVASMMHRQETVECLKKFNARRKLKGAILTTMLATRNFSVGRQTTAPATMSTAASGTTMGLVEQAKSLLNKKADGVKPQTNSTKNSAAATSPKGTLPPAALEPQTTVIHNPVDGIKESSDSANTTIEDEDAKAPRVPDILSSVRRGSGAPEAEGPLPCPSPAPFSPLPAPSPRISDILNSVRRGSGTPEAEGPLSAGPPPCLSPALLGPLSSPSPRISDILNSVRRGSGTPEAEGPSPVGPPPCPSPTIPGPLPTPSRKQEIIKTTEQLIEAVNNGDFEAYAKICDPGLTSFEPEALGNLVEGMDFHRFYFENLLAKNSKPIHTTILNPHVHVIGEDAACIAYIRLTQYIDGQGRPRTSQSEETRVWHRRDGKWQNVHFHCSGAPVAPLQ
Calcium/calmodulin-dependent protein kinase type II subunit delta (Homo sapiens), sequence (Q13557 whole entry): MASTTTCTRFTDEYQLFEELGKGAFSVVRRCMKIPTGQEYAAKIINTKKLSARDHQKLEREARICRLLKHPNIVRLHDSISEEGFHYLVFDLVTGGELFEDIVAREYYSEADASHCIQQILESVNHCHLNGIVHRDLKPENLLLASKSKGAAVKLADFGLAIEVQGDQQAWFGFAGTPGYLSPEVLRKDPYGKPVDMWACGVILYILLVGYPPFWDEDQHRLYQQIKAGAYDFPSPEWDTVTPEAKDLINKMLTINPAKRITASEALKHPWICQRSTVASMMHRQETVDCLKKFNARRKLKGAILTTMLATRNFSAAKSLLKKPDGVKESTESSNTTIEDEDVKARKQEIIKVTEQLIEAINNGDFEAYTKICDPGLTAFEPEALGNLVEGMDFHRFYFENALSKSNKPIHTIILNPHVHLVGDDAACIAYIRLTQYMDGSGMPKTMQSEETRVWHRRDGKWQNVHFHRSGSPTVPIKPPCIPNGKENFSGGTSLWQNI

With `c1ccc(-c2n[nH]cc2-c2ccnc3ccccc23)nc1`, the residual activity in [1] was determined as 104%; in [2] it was 105%; in assay [3] it was 86%; in assay [4], 86%; in assay [5], 132%; in assay [6], 83%. Besides, the residual activity in assay [7] came to 96%; in assay [8] it was 68%; in assay [9], 94%; in [10], 69%; in assay [11], 96%; in [12], 80%. In addition, the residual activity in assay [13] was found to be 139%; in assay [14], 78%.
Consider `COc1ccc(OC)c2c(=S)c3ccccc3[nH]c12`, for which the residual activity in assay [1] was 103%; in [2], 79%; in assay [15], 81%; in assay [16], 97%; in assay [17], 99%; in [3], 74%. The residual activity in [4] is 90%; in [5], 81%; in [18], 109%; in assay [19], 105%; in [20] it was 96%; in assay [6] it was 77%. Moreover, the residual activity is 92% in assay [7]; 54% in [8]; 90% in assay [9]; 54% in assay [10]; 95% in assay [11]; 62% in assay [12]. Also, the residual activity in [13] amounted to 100%; in [14] it was 84%.
Regarding `N#Cc1cnc2cnc(NCc3cccnc3)cc2c1Nc1ccc(F)c(Cl)c1`, the residual activity was determined as 100% in assay [16]; 84% in [4]; 51% in [5]; 93% in [18]; 75% in assay [19]; 42% in assay [20]. Also, the residual activity in assay [6] is 26%; in assay [7], -2%; in [8] it was 1%; in assay [9], 0%; in assay [10], -1%; in assay [11] it was -1%. The residual activity in assay [12] was found to be 0%; in assay [13], 98%; in assay [14] it was 102%.
In the case of `CN(C)CCCn1cc(C2=C(c3c[nH]c4ccccc34)C(=O)NC2=O)c2ccccc21`, the residual activity in [1] stood at 107%; in assay [2], 101%; in assay [16] it was 104%; in [17], 14%; in assay [3], 2%; in assay [4], 66%. The residual activity in assay [5] was 21%; in assay [18], 122%; in assay [19], 100%; in assay [20], 89%; in assay [6] it was 49%; in assay [7] it was 63%. For the same molecule, the residual activity in [8] was 18%; in [9] it was 28%; in assay [10], 6%; in assay [11] it was 16%; in [12], 5%; in [13], 88%. In addition, the residual activity in assay [14] worked out at 45%.
Consider `COc1ccc(CNc2nc(N(CCO)CCO)nc3c2ncn3C(C)C)cc1`, for which the residual activity stood at 96% in assay [1]; 101% in [2]; 100% in assay [15]; 107% in assay [16]; 48% in assay [17]; 18% in [3]. Also, the residual activity in assay [4] came out at 87%; in [5], 62%; in assay [18], 106%; in assay [19] it was 96%; in assay [20] it was 85%; in assay [6] it was 55%. The residual activity worked out at 89% in [7]; 55% in assay [8]; 99% in assay [9]; 63% in assay [10]; 92% in assay [11]; 54% in assay [12]. Further, the values for the residual activity in assay [13] and in assay [14] were 113% and 78%, respectively.
Take `Cc1cccc(-c2[nH]c(C(C)(C)C)nc2-c2ccc3c(c2)OCO3)n1`: the residual activity in assay [2] was found to be 132%; in assay [4], 90%; in assay [5], 145%; in assay [7], 93%; in assay [8], 88%; in assay [10], 99%. Also, the residual activity stood at 105% in [11], 99% in assay [12], 129% in assay [13] and 88% in [14].
`c1ccc(-c2n[nH]c3c2oc2ccccc23)cc1`: the residual activity is 86% in [1]; 119% in assay [15]; 94% in [16]; 91% in [17]; 80% in [3]; 86% in assay [4]. Further, the residual activity in [5] is 14%; in assay [20] it was 115%; in assay [6], 136%; in assay [7], 87%; in assay [8], 36%; in [9] it was 81%. For the same molecule, the residual activity in [10] was 25%; in assay [11] it was 79%; in assay [12], 22%; in assay [14] it was 90%.
For `Cc1cc2ncc(-c3ccccc3)nc2cc1C`, the residual activity in assay [3] worked out at 98%; in [4] it was 98%; in assay [5], 96%; in assay [6], 89%; in assay [7], 101%; in assay [8], 92%. For the same molecule, the residual activity in assay [10] was determined as 94%; in assay [12], 81%; in assay [13], 108%; in assay [14] it was 100%.
Consider `N#CC(C#N)=C(N)/C(C#N)=C/c1ccc(O)cc1`, for which the residual activity in assay [1] is 91%; in assay [2] it was 85%; in assay [15], 120%; in [16] it was 86%; in assay [4] it was 87%; in assay [5], 126%. The residual activity in assay [7] is 96%; in assay [8], 90%; in assay [9], 116%; in assay [10], 95%.
Take `Cn1cnc2cc3c(Nc4cccc(Br)c4)ncnc3cc21`: the residual activity in assay [1] was determined as 87%; in assay [2], 119%; in [15], 126%; in assay [16], 89%; in [17] it was 106%; in assay [3] it was 75%. Further, the residual activity in assay [4] is 91%; in [5], 112%; in assay [18], 105%; in assay [19] it was 97%; in assay [20], 103%; in [6], 54%. Besides, the residual activity in assay [7] amounted to 93%; in [8], 89%; in [9], 85%; in [10] it was 43%; in assay [11], 97%; in [12] it was 52%. Also, the results for the residual activity in assay [13] and in [14] were 105% and 86%, respectively.
With `O=C1NC(=O)/C(=C\c2ccc3nccnc3c2)S1`, the residual activity in assay [1] is -13%; in [2], -12%; in assay [15], -12%; in [16], -5%; in [17], 43%; in assay [3] it was 6%. Besides, the residual activity in [4] is 19%; in assay [5], -1%; in assay [18] it was 102%; in assay [19], 99%; in assay [20] it was 109%; in assay [6], 80%. In addition, the residual activity in assay [7] came out at 65%; in [8], 18%; in [9], 91%; in assay [10], 34%; in assay [11] it was 76%; in assay [12] it was 28%. Besides, the residual activity was found to be 109% in assay [13] and 84% in assay [14].
As to `N#CCCc1ccc2c(c1)-c1[nH]c3ccc([N+](=O)[O-])cc3c1CC(=O)N2`, the residual activity in [7] stood at 54%; in assay [8], 32%; in [9] it was 6%; in assay [10], 1%; in assay [11], 10%; in [12] it was 3%.
For `Cc1cc(Nc2nc(-c3ccccc3)nc3ccccc23)n[nH]1`, the residual activity in assay [1] was 43%; in assay [2] it was -2%; in assay [15], 21%; in assay [16], -2%; in assay [17] it was 10%; in [3], 8%. Moreover, the residual activity in [4] stood at 53%; in [5] it was 15%; in assay [18], 102%; in [20] it was 61%; in [6] it was 13%; in assay [8] it was 42%. In addition, the residual activity came out at 60% in assay [9]; 16% in assay [10]; 63% in [11]; 20% in assay [12]; 47% in assay [13]; 15% in assay [14].
